High-throughput results as filed in PubChem BioAssay.
CHO-K1 Ca antag – M1 antagonist counterscreen hit in parental CHO-K1 cells; ATP-induced calcium, Fluo-8 fluorescence; inhibition, % at 3 µM; hit rate 0.6% among 360,000; AID 602250;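 active = inhibition above a per-plate cutoff, the plate's mean sample inhibition plus 3 SD, cut at about 24% in these data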;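 also: 0% = DMSO plus EC80 ATP and 100% = DMSO alone without ATP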
M1 ag parental – M1 agonist counterscreen hit in parental CHO-K1 cells; Fluo-8 calcium fluorescence; scaled to maximal ATP response, vehicle zero; activation, % at 3 µM; hit rate 0.48% among 360,000; in the data active = activation above about 15%;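 also: untransfected CHO-K1 host cells lacking M1 receptor as counterscreen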
M1 PAM – human CHRM1 positive allosteric modulation. P11229. CHO-K1 hM1, Fluo-8 calcium fluorescence, ACh EC20; 0% = ACh EC20, 100% = maximal ACh. activation, % at 3 µM. hit rate 0.088% among 360,000; in the data active = activation above about 19%, passing the limit was not always enough
Target sequence (P11229 whole entry, looked up): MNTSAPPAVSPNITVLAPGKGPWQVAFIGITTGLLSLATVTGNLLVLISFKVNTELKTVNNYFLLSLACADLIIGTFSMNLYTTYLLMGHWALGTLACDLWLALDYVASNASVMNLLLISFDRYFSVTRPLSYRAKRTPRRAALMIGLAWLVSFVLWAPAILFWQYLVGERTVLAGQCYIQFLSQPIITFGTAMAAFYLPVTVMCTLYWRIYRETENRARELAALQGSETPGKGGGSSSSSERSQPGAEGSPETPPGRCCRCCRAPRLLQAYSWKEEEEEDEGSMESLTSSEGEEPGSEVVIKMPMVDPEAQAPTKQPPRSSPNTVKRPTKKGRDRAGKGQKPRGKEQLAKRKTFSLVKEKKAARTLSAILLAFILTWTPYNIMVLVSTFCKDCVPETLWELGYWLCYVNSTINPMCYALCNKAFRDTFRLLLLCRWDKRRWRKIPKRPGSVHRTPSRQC
M1 ag – agonists of human M1 muscarinic receptor. hit rate 0.33% among 360,000. AID 588814. P11229. CHO-K1 hM1, Fluo-8 calcium fluorescence, agonist mode; 0% DMSO, 100% acetylcholine EC100. activation, % at 3 µM;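 active = activation above the run's mean compound activation plus 3 SD, cut at about 16% in these data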;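 also: peak over basal fluorescence ratio within a 140 s kinetic read after compound addition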
CHRM1 antagonist – blocks human M1 muscarinic receptor. P11229. CHO-K1 hM1, Fluo-8 calcium fluorescence, ACh EC80 antagonist. inhibition, % at 3 µM. hit rate 1.3% among 360,000. AID 588852;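 active = percent inhibition above its own plate's cutoff, namely the mean of that plate's compound wells plus 3 SD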;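 also: peak over basal fluorescence ratio during 140 s after agonist addition; 0% = ACh EC80 plus DMSO and 100% = DMSO alone without agonist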
CHO-K1 Ca PAM – nonselective activator or artifact in parental CHO-K1 calcium assay; AID 602247; hit rate 0.02% among 360,000; activation, % at 3 µM; ATP EC20, Fluo-8 calcium fluorescence; 0% at ATP EC20, 100% at ATP max;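 active = activation above the run cutoff, the mean activation of all test compounds plus 3 SD, cut at about 40% in these data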;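 also: peak over basal fluorescence ratio in a 140 s read after ATP addition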
* = called active by the depositor. A selection: hits, their analogues and other compounds. The true share with any hit is near 2.3%.

SMILES	CHO-K1 Ca antag	M1 ag parental	M1 PAM	M1 ag	CHRM1 antagonist	CHO-K1 Ca PAM
CC(C1=C(CCN(C)C)Cc2ccccc21)c1ccccn1 (stereo not given)	-12	0	-30	-8	77*	5
Cc1ccc(NC(=O)CN2CCc3cc4c(cc3C2C)OCCCO4)cc1C (stereo not given)	-5	2	0	-3	0	24
CCCCN(CC)CCCNC(=O)CN1C(=O)CSc2ccc(S(=O)(=O)N3CCOCC3)cc21	0	0	-5	-16	0	-7
CCCNC(=S)NC1CC2CCCC(C1)N2Cc1ccc(F)cc1 (stereo not given)	0	-1	-23	-9	48*	2
c1cnc2c(SCc3ccc(-c4nnco4)cc3)cccc2c1	2	2	15	16*	-45	10
CC(C)(C)NC(=O)CSc1nnc(-c2ccncc2)o1	25*	0	4	-3	-3	1
Cc1cc(C)c(S(=O)(=O)NC2CCN(Cc3ccccc3)CC2)c(C)c1	-10	1	2	-5	-3	13
CCOCCN1CCN(C2c3ccccc3CSc3ccccc32)CC1 (stereo not given)	0	0	-26	-8	100*	2
COC(=O)c1cc2sc(Cl)cc2n1Cc1nc(-c2ccccc2)oc1C	13	0	0	1	5	-4
COCCN=c1scc(-c2cc(OC)ccc2OC)n1/N=C/c1c[nH]c2ccccc12	7	3	8	16*	6	-2
O=C1NC(c2ccccc2)CCO1 (stereo not given)	-18	0	29*	3	-23	14
CC(=O)c1ccc(NC(=S)NCCc2cccc(Cl)c2)cc1	6	15*	-14	15	30	-15
O=C(Nc1cc(-c2ccccc2)nn1C1CCCCC1)c1ccc(Cl)cc1	-3	0	-27	-9	36	-11
O=C(Nc1cc(=O)c2ccccc2o1)N1CCOCC1	10	3	-14	1	31*	3
CCN(C[C@H]1N[C@@](Cc2ccccc2)(C(=O)OC)[C@H]2C(=O)N(C)C(=O)[C@@H]12)C(=O)C1CCCCC1	26*	0	9	1	-10	-9
Cc1ccccc1NS(=O)(=O)c1ccc2c3c(cccc13)C(=O)N2C	-18	5	3	2	3	8
CC(Oc1ccccc1F)C(=O)Nc1ccc2ccccc2c1 (stereo not given)	0	-1	7	-1	-8	-3
COc1cc(C(=O)NCC(=O)N/N=C(/C)c2ccc3c(c2)CCCC3)cc(OC)c1OC	27*	0	3	-7	7	-12
CCn1cc(S(=O)(=O)CC(=O)Nc2ccc(C)cc2)c2ccccc21	27*	0	-6	-2	15	-8
COCCN(Cc1ccccc1)C(=O)c1cc(-c2ccc(OC)c(OC)c2)nc2ccccc12	15	6	3	1	16	-20
O=C(Nc1cccc(Cl)c1)O/N=C\c1ccncc1	-4	2	-6	2	-6	-3
CN(C)S(=O)(=O)c1cccc(-c2nn(-c3ccccc3)cc2/C=C(\C#N)c2nc3ccccc3[nH]2)c1	24*	0	5	-4	-2	-11
COc1ccc(CCC(=O)OCC(=O)Nc2ccccc2)cc1	-8	0	9	-3	-3	-4
C=CCn1c(COc2ccccc2)nnc1SCc1ccc(C#N)cc1	0	1	-7	-5	3	-3
CCOc1cc(C2C(C#N)=C(N)SC(N)=C2C#N)ccc1OCCN1CCOCC1	7	0	3	-10	0	-2
SMILES	CHO-K1 Ca antag	M1 ag parental	M1 PAM	M1 ag	CHRM1 antagonist	CHO-K1 Ca PAM
COc1ccc(C)c2sc(N(CCCN(C)C)C(=O)c3ccc(S(=O)(=O)N4CCc5ccccc5C4)cc3)nc12	10	19*	-12	-7	9	8
CCOC(=O)c1sc(=S)n(-c2cccc(C(F)(F)F)c2)c1SC	-4	0	2	-6	-11	16
CC(C)c1ccccc1OCCCCCN1CCOCC1	0	1	-25	-8	62*	3
COc1ccc(CC(=O)Nc2ccccc2-c2ccccc2)cc1OC	0	5	1	-3	-2	19
COc1ccc(NC(=O)n2ncc3c(C)cccc32)cc1	10	10	8	-5	-12	13
O=C(COCc1cc(-c2ccc3c(c2)OCO3)on1)N1CCN(c2cccc(C(F)(F)F)c2)CC1	1	0	6	-3	-5	-21
COc1ccc(S(=O)(=O)NCCC(=O)OCc2cc(=O)oc3cc(C)ccc23)cc1[N+](=O)[O-]	34*	11	-16	-1	48*	-13
FC(F)Sc1ccc(NC(=S)N2CCN(c3ccccn3)CC2)cc1	18	14	-18	-5	22*	-16
Cc1ccc(-n2c(-c3ccc(Br)cc3)c[n+]3c2CCc2ccc4cccnc4c2-3)cc1	13	5	-20	-6	91*	14
O=C(C1COc2ccccc2O1)N1CCN(c2ccc(C(F)(F)F)cn2)CC1 (stereo not given)	5	24*	4	-2	-3	12
CCC[C@@H](CN1CCC[C@H]1CN1C(N)=NC[C@@H]1Cc1ccccc1)N1C[C@@H](Cc2ccccc2)N(CCCC2CCCC2)C1=N	-14	1	-32	-10	33	17
COc1ccc(S(=O)(=O)Nc2ccc3c(c2)C(=O)N([C@H](C)CO)C[C@H](C)[C@@H](CN(C)C(=O)Nc2c(C)noc2C)OCCCC[C@H](C)O3)cc1	-17	1	-29	40*	2	22
C=CCN1C(=O)/C(=C/c2ccc(O)c(OC)c2)S/C1=N/c1nccs1	24*	17*	-8	10	23	11
CC(=O)C1=C(C)NC(=S)NC1c1cc([N+](=O)[O-])ccc1O (stereo not given)	-7	17*	8	-1	-12	0
COCCNCC(=O)N1c2ccccc2Sc2ccccc21	0	0	-29	-9	90*	-8
O=C(O)c1cc(S(=O)(=O)N2CC3CC3C2C(=O)O)c(Cl)cc1Cl (stereo not given)	5	0	-6	-2	24	-12
O=C(CCc1ccc(S(=O)(=O)N2CCOCC2)cc1)OCC(=O)c1ccccc1	-10	1	3	-2	-2	8
COCCN(C(=O)CCC(=O)Nc1nccs1)C(C(=O)NCCC(C)C)c1ccc(OC)cc1 (stereo not given)	-7	1	5	-3	-5	15
